Test results taken from the supplement of paper PMC10849652.
Of roughly 7,900 targets only a part is listed; those with a hit were picked by preference. About 0.6% of all pairs of compound and target were hits. Unmarked numbers belong to inactive results.

Assays:
Test in all cases: log2 fold change, soluble protein after heating vs DMSO (PISA); higher = thermal stabilisation; K562 cells, 10 uM, 30 min; active = over 0.2 and 3.5 SD of the protein, either way, in both replicates (recomputed)
[1] = compound: C1=CC=C(C=C1)[C@H](COC2=CC3=C(C=C2)NC(=O)N3)NC(=O)C4=CC=CN(C4=O)CC5=CC(=C(C=C5)F)F
Summary of the method: (§1)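 Soluble protein was quantified by TMTpro 16plex LC-MS/MS after channel sums were equalised. It was obtained as the supernatant after 21,000xg for 90 min from pooled aliquots of K562 cells (2×10^6 cells/mL, 10 μM compound, 30 min) heated for 3 min across 48°C-58°C and extracted in PBS with 0.5% NP-40 at 4°C. Thermal stability values are relative to control samples and come from duplicates. They are given as log2 fold changes.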

[2] = compound: CC1=C(SC2=C1C(=N[C@H](C3=NN=C(N32)C)CC(=O)N)C4=CC=C(C=C4)Cl)C
Summary of the method: as §1

[3] = compound: CC1=C2C(=CC=C1)N=C(N(C2=O)C3=CC=CC=C3C)CN4C=NC5=C(N=CN=C54)N
Summary of the method: as §1

[4] = compound: Cc1sc2c(c1C)C(c1ccc(Cl)cc1)=N[C@@H](CC(=O)OC(C)(C)C)c1nnc(C)n1-2
Summary of the method: as §1

[5] = compound: c1ccc([C@@H]2C[C@H]2NC2CCNCC2)cc1
Summary of the method: as §1

UniProt P06454, sequence (P06454 whole entry, looked up): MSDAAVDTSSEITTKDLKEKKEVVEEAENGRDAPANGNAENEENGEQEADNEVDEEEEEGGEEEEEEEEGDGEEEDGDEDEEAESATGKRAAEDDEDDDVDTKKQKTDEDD
UniProt O00233, sequence (O00233 whole entry, looked up): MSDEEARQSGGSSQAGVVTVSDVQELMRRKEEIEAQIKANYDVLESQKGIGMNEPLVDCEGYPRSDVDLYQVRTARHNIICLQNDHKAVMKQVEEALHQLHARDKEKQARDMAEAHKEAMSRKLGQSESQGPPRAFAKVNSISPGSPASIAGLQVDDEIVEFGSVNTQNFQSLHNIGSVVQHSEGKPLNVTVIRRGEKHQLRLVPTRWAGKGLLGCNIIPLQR
UniProt P0CG38, sequence (P0CG38 whole entry, looked up): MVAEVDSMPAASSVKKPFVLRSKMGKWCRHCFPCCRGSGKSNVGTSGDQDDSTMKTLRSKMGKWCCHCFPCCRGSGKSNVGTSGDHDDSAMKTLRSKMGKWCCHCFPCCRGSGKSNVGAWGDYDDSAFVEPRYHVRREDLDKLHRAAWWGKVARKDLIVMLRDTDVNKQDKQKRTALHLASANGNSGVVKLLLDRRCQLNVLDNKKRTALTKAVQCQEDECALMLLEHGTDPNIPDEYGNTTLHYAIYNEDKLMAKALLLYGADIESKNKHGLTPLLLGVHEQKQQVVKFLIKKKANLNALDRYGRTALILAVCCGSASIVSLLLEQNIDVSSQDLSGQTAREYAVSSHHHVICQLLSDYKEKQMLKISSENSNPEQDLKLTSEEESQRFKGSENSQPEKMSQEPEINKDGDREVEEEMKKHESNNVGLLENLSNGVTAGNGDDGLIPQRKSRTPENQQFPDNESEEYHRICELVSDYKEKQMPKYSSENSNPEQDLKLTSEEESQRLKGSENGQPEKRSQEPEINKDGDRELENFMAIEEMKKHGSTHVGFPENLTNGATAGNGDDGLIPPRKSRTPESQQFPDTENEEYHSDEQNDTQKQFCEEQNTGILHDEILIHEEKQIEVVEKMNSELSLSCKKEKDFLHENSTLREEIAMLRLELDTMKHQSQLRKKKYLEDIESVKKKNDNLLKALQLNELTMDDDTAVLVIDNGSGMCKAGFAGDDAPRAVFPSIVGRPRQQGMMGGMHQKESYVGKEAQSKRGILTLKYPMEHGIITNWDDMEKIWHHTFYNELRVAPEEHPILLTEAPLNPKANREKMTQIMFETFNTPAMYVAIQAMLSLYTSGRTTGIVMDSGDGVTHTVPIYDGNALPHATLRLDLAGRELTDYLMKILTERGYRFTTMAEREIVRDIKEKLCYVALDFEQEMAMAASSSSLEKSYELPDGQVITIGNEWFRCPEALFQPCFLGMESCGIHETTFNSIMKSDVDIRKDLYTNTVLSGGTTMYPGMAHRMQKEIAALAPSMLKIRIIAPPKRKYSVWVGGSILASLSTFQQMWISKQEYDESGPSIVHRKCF
UniProt Q9UMR5, sequence (Q9UMR5 whole entry, looked up): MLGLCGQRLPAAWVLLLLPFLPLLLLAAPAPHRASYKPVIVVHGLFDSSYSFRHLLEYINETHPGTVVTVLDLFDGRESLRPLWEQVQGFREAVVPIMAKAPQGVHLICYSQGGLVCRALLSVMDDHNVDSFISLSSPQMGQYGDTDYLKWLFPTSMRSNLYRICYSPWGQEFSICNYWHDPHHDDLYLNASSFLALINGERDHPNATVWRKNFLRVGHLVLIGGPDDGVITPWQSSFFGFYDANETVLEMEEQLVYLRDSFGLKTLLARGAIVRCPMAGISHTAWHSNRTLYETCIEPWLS
UniProt P31323, sequence (P31323 whole entry, looked up): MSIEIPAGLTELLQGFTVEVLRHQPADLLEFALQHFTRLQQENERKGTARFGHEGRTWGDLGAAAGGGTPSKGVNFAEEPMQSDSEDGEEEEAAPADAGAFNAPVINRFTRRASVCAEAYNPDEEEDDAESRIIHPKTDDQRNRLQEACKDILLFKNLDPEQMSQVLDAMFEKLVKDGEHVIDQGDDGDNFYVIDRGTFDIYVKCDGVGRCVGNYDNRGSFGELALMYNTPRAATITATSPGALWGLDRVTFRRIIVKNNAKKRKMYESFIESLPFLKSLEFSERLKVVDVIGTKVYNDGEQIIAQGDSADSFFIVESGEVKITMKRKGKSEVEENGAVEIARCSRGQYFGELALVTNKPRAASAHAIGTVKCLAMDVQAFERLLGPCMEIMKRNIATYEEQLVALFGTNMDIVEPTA
UniProt O00329, sequence (O00329 whole entry, looked up): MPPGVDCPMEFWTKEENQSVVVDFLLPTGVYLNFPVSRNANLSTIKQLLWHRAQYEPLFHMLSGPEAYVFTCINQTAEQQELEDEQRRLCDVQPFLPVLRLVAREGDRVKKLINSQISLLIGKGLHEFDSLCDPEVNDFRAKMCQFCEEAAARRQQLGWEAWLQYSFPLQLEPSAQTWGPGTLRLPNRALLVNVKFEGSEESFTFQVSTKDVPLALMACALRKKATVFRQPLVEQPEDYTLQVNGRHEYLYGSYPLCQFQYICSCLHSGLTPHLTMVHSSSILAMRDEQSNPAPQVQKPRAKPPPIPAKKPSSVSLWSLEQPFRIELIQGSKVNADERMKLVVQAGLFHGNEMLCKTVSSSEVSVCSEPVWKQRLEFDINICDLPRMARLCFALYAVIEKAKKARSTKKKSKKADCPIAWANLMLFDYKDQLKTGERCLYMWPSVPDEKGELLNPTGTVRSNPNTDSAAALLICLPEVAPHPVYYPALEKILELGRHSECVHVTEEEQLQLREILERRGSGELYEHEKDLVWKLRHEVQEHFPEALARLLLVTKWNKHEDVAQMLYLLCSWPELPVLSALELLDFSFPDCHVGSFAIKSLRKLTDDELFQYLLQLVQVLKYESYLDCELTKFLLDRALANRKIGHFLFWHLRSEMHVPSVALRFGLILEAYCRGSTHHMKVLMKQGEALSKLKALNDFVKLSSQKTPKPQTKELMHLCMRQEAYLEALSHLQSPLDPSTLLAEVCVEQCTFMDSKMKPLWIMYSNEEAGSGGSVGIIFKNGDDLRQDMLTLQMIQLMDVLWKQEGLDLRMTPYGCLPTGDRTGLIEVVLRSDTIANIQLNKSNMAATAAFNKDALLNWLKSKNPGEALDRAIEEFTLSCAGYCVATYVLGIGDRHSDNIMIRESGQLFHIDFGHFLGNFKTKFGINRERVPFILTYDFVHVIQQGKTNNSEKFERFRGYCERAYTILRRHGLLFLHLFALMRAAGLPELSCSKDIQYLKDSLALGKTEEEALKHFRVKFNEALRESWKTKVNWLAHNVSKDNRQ
UniProt Q10713, sequence (Q10713 whole entry, looked up): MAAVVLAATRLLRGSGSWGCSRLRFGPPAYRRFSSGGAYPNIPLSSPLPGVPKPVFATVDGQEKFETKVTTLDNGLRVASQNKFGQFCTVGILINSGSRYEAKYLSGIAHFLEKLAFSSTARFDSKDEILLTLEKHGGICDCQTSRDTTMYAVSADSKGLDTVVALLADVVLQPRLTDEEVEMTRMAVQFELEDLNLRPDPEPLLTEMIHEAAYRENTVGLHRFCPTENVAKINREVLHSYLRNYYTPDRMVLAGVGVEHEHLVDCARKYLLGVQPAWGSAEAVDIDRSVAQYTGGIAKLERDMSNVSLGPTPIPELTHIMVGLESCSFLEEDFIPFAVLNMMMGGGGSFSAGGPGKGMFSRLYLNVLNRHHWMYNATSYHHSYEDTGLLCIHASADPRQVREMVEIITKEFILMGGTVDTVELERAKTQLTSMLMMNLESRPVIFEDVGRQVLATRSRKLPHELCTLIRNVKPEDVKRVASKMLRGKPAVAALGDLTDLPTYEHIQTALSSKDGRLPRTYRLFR

Target | log2 fold change [1] | log2 fold change [2] | log2 fold change [3] | log2 fold change [4] | log2 fold change [5]
POTEI (UniProt P0CG38) | 0.025 | 0.012 | -0.059 | -0.03 | -0.002
PMPCA (UniProt Q10713) | -0.015 | 0.121 | 0.06 | 0.018 | -0.047
POLR2B (UniProt P30876) | -0.028 | 0.105 | 0.047 | 0.159 | -0.053
PIK3CD (UniProt O00329) | -0.166 | -0.126 | 0.424 (active) | -0.086 | 0.018
PSMD9 (UniProt O00233) | 0.014 | 0.017 | -0.004 | 0.007 | 0.016
PRKAR2B (UniProt P31323) | -0.065 | -0.012 | -0.06 | -0.024 | 0.007
PTMA (UniProt P06454) | 0.029 | 0.017 | -0.105 | -0.166 | -0.009
PPT2 isoform 3 (UniProt Q9UMR5) | 0.015 | -0.062 | -0.011 | -0.053 | 0.03
POLA1 (UniProt P09884) | -0.059 | 0.105 | 0.101 | -0.012 | 0
